CYP2C19 activ – human CYP2C19 activators, primary screen, biochemical, luminescence; activation factor at 5 µM; recombinant CYP2C19, luciferin-H EGE luminescence; active compounds read high; 0 = fully inhibited enzyme, 1 = untreated enzyme; 96,000 tested, under 10 active; Cytochrome P450 2C19 (Homo sapiens), P33261;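 active means activation factor of at least 2 at 5 µM in the primary screen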;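 further: 0 = wells with 2.5 mM tranylcypromine and 1 = vehicle-only wells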
CYP2C19 inhib – blockers of cytochrome P450 2C19 activity – biochemical, luminescence, ADME assay, primary screen; P33261; 96,000 tested, 21% active; AID 778, 2007; CYP2C19 Supersomes, luciferin-H EGE luminescence, 30 min; inhibition, % at 5 µM;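 active means CYP2C19 inhibition above a set limit at 5 µM in the primary screen, cut at about 50% in these data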;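 further: plate controls were negative control wells for no effect and 2.5 mM tranylcypromine positive control for full effect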
PostGolgi ctrl – growth inhibition of yeast control strain, primary screen, counter-screen for post-Golgi transport modulator project; efflux-deficient yeast background strain, growth absorbance A615, 16 h; inhibition, % at 10 µM; 98,000 tested, 5% active; AID 738, 2007
CYP2C9 activ – human CYP2C9 activators, primary screen, biochemical, luminescence; 96,000 tested, 1.4% active; AID 1024, 2008; recombinant CYP2C9, luciferin-H conversion; active compounds read high; factor 1 = untreated enzyme, 0 = blocked; Cytochrome P450 2C9 (Homo sapiens), P11712; activation factor at 5 µM;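 active means activation factor of 2 or more for CYP2C9 at a 5 µM dose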;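 further: 0 = sulfaphenazole-blocked wells and 1 = vehicle-only wells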
Target sequence (P11712 whole entry, looked up): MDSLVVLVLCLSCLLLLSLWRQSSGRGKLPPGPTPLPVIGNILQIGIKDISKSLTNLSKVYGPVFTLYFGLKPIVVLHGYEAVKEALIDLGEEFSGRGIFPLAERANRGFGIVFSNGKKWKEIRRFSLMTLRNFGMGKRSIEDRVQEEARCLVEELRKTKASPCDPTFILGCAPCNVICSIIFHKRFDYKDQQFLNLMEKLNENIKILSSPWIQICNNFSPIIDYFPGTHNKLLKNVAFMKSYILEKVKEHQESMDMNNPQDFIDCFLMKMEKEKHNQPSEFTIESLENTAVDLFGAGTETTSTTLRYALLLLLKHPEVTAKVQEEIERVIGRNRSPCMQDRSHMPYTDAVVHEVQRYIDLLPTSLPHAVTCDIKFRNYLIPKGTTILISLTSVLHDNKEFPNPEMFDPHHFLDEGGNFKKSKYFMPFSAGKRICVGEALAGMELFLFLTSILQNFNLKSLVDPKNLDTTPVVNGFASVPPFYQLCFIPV
CYP2C9 inhib – blockers of cytochrome P450 2C9 activity – biochemical, luminescence, ADME assay, primary screen. 96,000 tested, 20% active. P11712. inhibition, % at 5 µM. CYP2C9 Supersomes, luciferin-H conversion;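 active means blocking of liver enzyme CYP2C9 beyond about 50% at 5 µM, limit read from the data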
PostGolgi yeast – phenotypic screen on post-Golgi transport, primary screen. post-Golgi transport phenotypic cell assay. inhibition, % at 10 µM. 98,000 tested, 0.9% active;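 further: yeast cells grown in 1536-well plates; yeast grown about 18 h at 30C before absorbance read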
* hit, by the source's call. The list is not random: actives were taken first. Their share in the collection is about 32%. Unless noted, no stated cut-off is given here; in the data, active means inhibition above about 30%; inactive means the rest.

How did Cn1c(=O)c2c(nc(NCc3ccco3)n2C)n(C)c1=O do in these assays?
CYP2C19 activ: 0.9; CYP2C19 inhib: 7; PostGolgi ctrl: 25; CYP2C9 activ: 0.9; CYP2C9 inhib: 8; PostGolgi yeast: -8

How did Cc1cc(C(=O)N2CCN(Cc3ccc4c(c3)OCO4)CC2)on1 do in these assays?
PostGolgi ctrl: 9; PostGolgi yeast: -1

How did c1ccc2c(c1)ncn2-c1ccc(-c2ccnc(-c3ccncc3)n2)cc1 do in these assays?
CYP2C19 activ: 0.1; CYP2C19 inhib: 86*; PostGolgi ctrl: 72*; CYP2C9 activ: 0.1; CYP2C9 inhib: 87*; PostGolgi yeast: 98*

How did S=C(c1ccc(-c2ccc(Cl)cc2Cl)o1)N1CCCCC1 do in these assays?
CYP2C19 activ: 0.4; CYP2C19 inhib: 62*; PostGolgi ctrl: 21; CYP2C9 activ: 0.3; CYP2C9 inhib: 72*; PostGolgi yeast: 0

How did CC1CCN(c2nc3ccc(C(=O)N4CCN(Cc5ccccc5)CC4)cc3s2)CC1 do in these assays?
CYP2C19 activ: 0.4; CYP2C19 inhib: 60*; PostGolgi ctrl: 5; CYP2C9 activ: 0.6; CYP2C9 inhib: 37; PostGolgi yeast: 5

How did CC1CCCCN1C(=O)c1ccc(C(=O)N2CCCCC2C)cc1 (stereo not given) do in these assays?
CYP2C19 activ: 1; CYP2C19 inhib: 3; PostGolgi ctrl: 11; CYP2C9 activ: 0.9; CYP2C9 inhib: 8; PostGolgi yeast: -1

How did Cc1cc(C)cc(C(=O)O/N=C(\N)c2ccc(Br)cc2)c1 do in these assays?
CYP2C19 activ: 1.1; CYP2C19 inhib: -13; PostGolgi ctrl: 30*; CYP2C9 activ: 3.5*; CYP2C9 inhib: -247; PostGolgi yeast: 8

How did Cc1nc(CN2CCOCC2)cc(=O)[nH]1 do in these assays?
CYP2C19 activ: 0.9; CYP2C19 inhib: 7; PostGolgi ctrl: 3; CYP2C9 activ: 1.1; CYP2C9 inhib: -8; PostGolgi yeast: -2

How did CC(=O)Nc1ccc(S(=O)(=O)c2ccc(N)cc2)cc1N do in these assays?
CYP2C19 activ: 1; CYP2C19 inhib: -5; PostGolgi ctrl: 6; CYP2C9 activ: 1.3; CYP2C9 inhib: -34; PostGolgi yeast: 1

Results for COC(=O)CNC(=O)CSc1nc(N)cc(=O)[nH]1 ?
CYP2C19 activ: 1.1; CYP2C19 inhib: -12; PostGolgi ctrl: 31*; CYP2C9 activ: 0.9; CYP2C9 inhib: 13; PostGolgi yeast: 7

How did Cc1ccc(Cn2cnc3c(nnn3Cc3ccc(Cl)cc3)c2=O)cc1 do in these assays?
CYP2C19 activ: 0.8; CYP2C19 inhib: 21; PostGolgi ctrl: 4; CYP2C9 activ: 0.8; CYP2C9 inhib: 18; PostGolgi yeast: -5

How did O=c1c2ccccc2oc2ncccc12 do in these assays?
CYP2C19 activ: 0.9; CYP2C19 inhib: 14; PostGolgi ctrl: -5; CYP2C9 activ: 0.8; CYP2C9 inhib: 20; PostGolgi yeast: -6

How did COc1ccccc1NS(=O)(=O)c1ccc(O)c(C(N)=O)c1 do in these assays?
CYP2C19 activ: 0; CYP2C19 inhib: 100*; PostGolgi ctrl: -4; CYP2C9 activ: 0.9; CYP2C9 inhib: 14; PostGolgi yeast: 5

How did CC(C)CC(=O)c1c[nH]c(C(=O)NCCCn2ccnc2)c1 do in these assays?
CYP2C19 activ: 0.6; CYP2C19 inhib: 41; PostGolgi ctrl: 0; CYP2C9 activ: 0.2; CYP2C9 inhib: 82*; PostGolgi yeast: -7

Results for CC1(C)c2ssc(=S)c2-c2ccccc2N1C(=O)CSC1=NCCS1 ?
CYP2C19 activ: 0.5; CYP2C19 inhib: 52*; PostGolgi ctrl: 27; CYP2C9 activ: 0.7; CYP2C9 inhib: 31; PostGolgi yeast: 14
